Measured values from PubChem BioAssay (EPA / NIEHS).
Some compounds were tested as several samples or in several runs, with calls that do not always agree. The source made the active and inactive calls. The calls were made as follows: active = hit-call score of the fitted dose curve at least 0.9, where 1 is the maximum; inactive = score below 0.9.

Assay: ATG_TCF_b_cat_CIS: Attagene CIS-FACTORIAL HepG2 Assay for human T-Cell-Factor with beta-catenin (TCF/b-cat) (AID 2282965)
Details: HepG2 TCF/beta-catenin cis-reporter transcription, actives raise or lower the signal
Procedure: ATG_CIS is a cell-based, multiplexed-readout assay that uses HepG2, a human liver cell line, with measurements taken at 24 hours after chemical dosing in a 24-well plate.ATG_TCF_b_cat_CIS is one of 52 assay component(s) measured or calculated from the ATG_CIS assay. It is designed to make measurements of mRNA induction, a form of inducible reporter, as detected with fluorescence intensity signals by Reverse transcription polymerase chain reaction (RT-PCR) and Capillary electrophoresis technology.Data from the assay component ATG_TCF_b_cat_CIS was analyzed into 1 assay endpoint. This assay endpoint, ATG_TCF_b_cat_CIS, was analyzed with bidirectional fitting relative to DMSO as the negative control and baseline of activity. Using a type of inducible reporter, measures of mRNA for gain or loss-of-signal activity can be used to understand the reporter gene at the transcription factor-level as they relate to the gene TCF7 and TCF7L2 and LEF1 and TCF7L1. Furthermore, this assay endpoint can be referred to as a primary readout, because this assay has produced multiple assay endpoints where this one serves a reporter gene function. To generalize the intended target to other relatable targets, this assay endpoint is annotated to the dna binding intended target family, where the subfamily is HMG box protein.
Human liver HepG2 cells are transiently transfected with multiple reporter transcription units (MRTUs) in 6-well plates using FuGene 6 reagent (Roche; 3 ml FuGene/1 mg DNA). The MRTU constructs are regulated by a cis-regulating element (promoter). […] A major difference between the CIS and TRANS system is that in CIS activities of endogenous TFs are measured, whereas the TRANS assay evaluates changes in activities of exogenous, chimeric NR-Gal4 proteins. […] At the end of 24 hour incubation, total RNA was isolated using TriZol reagent (Invitrogen). The isolated RNA is then reverse-transcribed using oligo(dT) primer and Mo-MLV reverse transcriptase (Invitrogen) with DNAse I (Ambion) treatment for 30 min. The one-tenth of the produced cDNA was amplified by PCR using Taq DNA polymerase (Invitrogen) and two reporter sequence-specific primers. The PCR products were fluorescently labeled by primer extension with 6-arboxyfluorescein (6-FAM) 5'-labeled reporter sequence-specific primer (2 min at 95 C, 20 s at 68 C and 10 min at 72 C) and these products were digested with 5U of HpaI (New England Biolabs) for 2h at 37 C. The fragments were purified using Qiaquick PCR columns (Qiagen), analyzed on an ABI 3130xL genetic analyzer (Applied Biosystems) with peak positions identified by using a set of X-rhodamine (ROX)-labeled MapMarker1000 molecular weight standards (BioVentures). The raw capillary electrophoresis data was processed using Attagraph software (Attagene).

With `O=C(O)C(F)(F)C(F)(F)C(F)(F)C(F)(F)C(F)(F)C(F)(F)C(F)(F)C(F)(F)C(F)(F)C(F)F` as the molecule, how does the outcome read?
Its outcome is “inactive”.

For `O=C(O)C(F)(OC(F)(F)C(F)(OC(F)(F)C(F)(OC(F)(F)C(F)(F)C(F)(F)F)C(F)(F)F)C(F)(F)F)C(F)(F)F` (stereo not given), which outcome is on record?
The outcome was “inactive”.

Which outcome does the source give for `CNC(=S)NC` here?
The outcome was “inactive”.

Which outcome does the source give for `O=C(O)C(F)(F)C(F)(F)C(F)(F)C(F)(F)F` here?
The outcome was “inactive”.

With `OCC(F)(F)C(F)(F)C(F)(F)C(F)(F)C(F)(F)C(F)(F)F` as the molecule, how does the outcome read?
The outcome was “inactive”.

With `Oc1ccc(Nc2ccccc2)cc1` as the molecule, how does the outcome read?
The outcome was “inactive”.

Which outcome does the source give for `Cc1ccc(S(=O)(=O)OCC(F)(F)C(F)(F)C(F)(F)C(F)(F)C(F)(F)C(F)F)cc1` here?
The outcome was “inactive”.

With `O=C(O)C(F)(F)C(F)(F)C(F)(F)F` as the molecule, how does the outcome read?
Its outcome is “inactive”.

Which outcome does the source give for `CCCCCCCOC(=O)c1ccccc1C(=O)OCCCCCCC` here?
The outcome was “inactive”.

With `CC/C=C\CCOC(C)=O` as the molecule, how does the outcome read?
The outcome was “inactive”.

With `Cc1cccc(N(C)C)c1` as the molecule, how does the outcome read?
The outcome was “inactive”.

For `O=C(O)C(F)(F)C(F)(F)C(F)F`, which outcome is on record?
Its outcome is “inactive”.

For `O=C(O)C(F)(F)C(F)(F)F`, which outcome is on record?
The outcome was “inactive”.

For `C=C(C)C(=O)OCC(F)(F)C(F)(F)C(F)(F)C(F)(F)C(F)(F)C(F)(F)C(F)(F)F`, which outcome is on record?
The outcome was “inactive”.

With `CCCCNc1ccccc1` as the molecule, how does the outcome read?
Its outcome is “inactive”.

What does the source list for `OCCCC(F)(F)C(F)(F)C(F)(F)C(F)(F)C(F)(F)C(F)(F)C(F)(F)F`?
outcome: inactive; AC50: 33.7 µM (active)

Which outcome does the source give for `OCC(F)(F)C(F)(F)C(F)(F)C(F)F` here?
Its outcome is “inactive”.

Which outcome does the source give for `C=CC(=O)OCC(F)(F)C(F)(F)C(F)(F)C(F)(F)C(F)(F)C(F)(F)C(F)(F)F` here?
The outcome was “inactive”.

Which outcome does the source give for `CCO[Si](CCC(F)(F)C(F)(F)C(F)(F)C(F)(F)C(F)(F)C(F)(F)F)(OCC)OCC` here?
Its outcome is “inactive”.

Which outcome does the source give for `CC(=O)Nc1ccc(N=Nc2cc(C)ccc2O)cc1` here?
Its outcome is “inactive”.

Which results are given for `O=S(=O)(O)C(F)(F)C(F)(F)C(F)(F)C(F)(F)C(F)(F)C(F)(F)C(F)(F)F`?
outcome: inactive; AC50: 78.9 µM (active)

Which AC50 does the source give for `O=C(O)C(F)(F)C(F)(F)C(F)(F)C(F)(F)C(F)(F)C(F)(F)C(F)(F)C(F)(F)Cl` here?
The AC50 was 50 µM (active).

With `Cc1cc(C)cc(O)c1` as the molecule, how does the outcome read?
Its outcome is “inactive”.

With `CCCCCCS` as the molecule, how does the AC50 read?
The AC50 was 68.8 µM (active).

Which outcome does the source give for `FC(F)(Br)C(F)(F)C(F)(F)C(F)(F)C(F)(F)C(F)(F)Br` here?
The outcome was “inactive”.

For `OCC(F)(F)C(F)(F)C(F)(F)F`, which outcome is on record?
Its outcome is “inactive”.

Which outcome does the source give for `O=C(O)C(F)(F)C(F)(F)C(F)(F)C(F)(F)C(F)(F)C(F)(F)C(F)(F)C(F)(F)C(F)(F)C(F)(F)C(F)(F)C(F)(F)C(F)(F)F` here?
Its outcome is “inactive”.

With `CC/C=C\CCOC(=O)c1ccccc1` as the molecule, how does the outcome read?
The outcome was “inactive”.

Which outcome does the source give for `C=CC/C=C/C/C=C/C/C=C/C` here?
The outcome was “inactive”.

With `CCc1c(Br)c(Br)c(Br)c(Br)c1Br` as the molecule, how does the outcome read?
Its outcome is “inactive”.

For `O=C(OCCOCCOCCOC(=O)c1ccccc1)c1ccccc1`, which outcome is on record?
The outcome was “inactive”.

Which outcome does the source give for `COC(=O)CCC(F)(F)C(F)(F)C(F)(F)C(F)(F)F` here?
The outcome was “inactive”.

For `O=C(O)C(F)(F)C(F)(F)OC(F)(F)F`, which outcome is on record?
Its outcome is “inactive”.

For `O=P(O)(O)OCCC(F)(F)C(F)(F)C(F)(F)C(F)(F)C(F)(F)C(F)(F)F`, which outcome is on record?
The outcome was “inactive”.

Which outcome does the source give for `FC(F)(F)C(F)(F)C(F)(F)CI` here?
Its outcome is “inactive”.

For `Nc1ccc(S(=O)(=O)Nc2nccs2)cc1`, which outcome is on record?
Its outcome is “inactive”.

Which outcome does the source give for `Nc1ccc([N+](=O)[O-])cc1O` here?
The outcome was “inactive”.

With `CCCCCC=O` as the molecule, how does the outcome read?
The outcome was “inactive”.
